Assay results reported in PubChem BioAssay AID1619 (SRMLSC, 2009).
Among all 220,000 compounds or so, about 830 (0.38%) were called active.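 The calls were made as follows: active = compound inhibiting the enzyme by more than half at any dose during confirmatory dose-response retesting; inconclusive = strong single-dose inhibitors picked by rank but not retested; inactive = the rest.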 Only a sample is shown. Measured potencies and affinities stand elsewhere.

Molecular target: Leucine aminopeptidase (Plasmodium falciparum (isolate 3D7)) (UniProt Q8IL11)
Sequence (Q8IL11 whole entry, looked up): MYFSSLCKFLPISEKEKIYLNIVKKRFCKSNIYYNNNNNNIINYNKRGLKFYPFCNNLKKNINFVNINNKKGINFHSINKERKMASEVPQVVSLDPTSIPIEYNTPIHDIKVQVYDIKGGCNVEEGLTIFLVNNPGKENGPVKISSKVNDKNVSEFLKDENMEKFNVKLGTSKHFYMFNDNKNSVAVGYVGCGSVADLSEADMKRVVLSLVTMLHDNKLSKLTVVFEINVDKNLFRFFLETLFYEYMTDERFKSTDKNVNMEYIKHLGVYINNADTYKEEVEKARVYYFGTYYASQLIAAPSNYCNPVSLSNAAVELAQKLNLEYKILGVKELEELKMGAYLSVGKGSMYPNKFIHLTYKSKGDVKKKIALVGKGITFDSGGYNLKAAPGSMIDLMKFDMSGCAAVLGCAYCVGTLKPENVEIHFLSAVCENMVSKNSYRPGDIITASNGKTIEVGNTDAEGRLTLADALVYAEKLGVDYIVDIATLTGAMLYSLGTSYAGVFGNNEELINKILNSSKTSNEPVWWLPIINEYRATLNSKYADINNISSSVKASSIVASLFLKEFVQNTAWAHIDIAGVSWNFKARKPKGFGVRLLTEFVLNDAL
Test: P. falciparum M17LAP inhibitors, primary screen, biochemical, fluorogenic H-Leu-NHMec substrate, 1536-well (AID 1619);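 also: plate controls were full reaction with DMSO carrier for no effect and no enzyme background for full effect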
Details: recombinant M17LAP, H-Leu-NHMec fluorogenic kinetic assay; at 30 µM; active compounds read high

inhibition, inactive:
CCN(c1ccccc1)S(=O)(=O)c1cc(C(=O)OC(C)C(=O)Nc2ccc3c(c2)OCCO3)ccc1C (stereo not drawn) -0.98%
Cn1c(SCC(=O)NCCN2C(=O)CSC2=O)nnc1-c1ccccc1 -14.5%
Cc1cc(C)c(-c2c(O)c3cnn(-c4ccccc4)c3[nH]c2=O)c(C)c1 13.5%
Cc1ccc(CC(=O)N2CCOCC2)cc1 0.85%
Cc1ccc2ccccc2[n+]1CCCS(=O)(=O)[O-] 7.83%
COC(=O)c1c(-c2ccc(C)cc2)csc1NC(=S)NC(=O)c1ccc(F)cc1 -17.5%
CCOC(=O)c1c(-c2ccc(F)cc2)csc1NC(=O)C1CC=CCC1C(=O)O (stereo not drawn) 3.77%
COC(=O)c1c(-c2ccccc2)csc1NC(=O)C1CC=CCC1C(=O)O (stereo not drawn) 6.75%
CCOC(=O)c1c(-c2cccc([N+](=O)[O-])c2)csc1NC(=O)C1CCCCC1 -7.16%
CCOC(=O)c1c(-c2ccc(C)cc2)csc1NC(=O)C1CCCO1 (stereo not drawn) -4.23%
CCOC(=O)c1c(-c2cccc([N+](=O)[O-])c2)csc1NC(=O)C1CC1 -5.68%
Cc1nn(-c2ccccc2)c(N)c1C(O)(CSc1nccn1C)C(F)(F)F (stereo not drawn) -3.48%
CCC(CC)c1nnc(NC(=O)C2=NNC(=O)CC2)s1 -4.73%
COc1ccc(-c2cc(=O)n(-c3ccc([N+](=O)[O-])cc3)[nH]2)cc1 2.52%
Nn1cnc2sc3c(c2c1=O)CCC3 0.94%
CCC(=O)Nc1ccc2c(c1)C(=O)c1ccccc1C2=O -6.31%
COC(=O)N1[C@H](C)C=C[C@]1(Cc1ccccc1)C(=O)O 2.77%
COc1ccc(N2C(=O)/C(=C/c3ccc([N+](=O)[O-])cc3)C=C2c2ccccc2)cc1 -15.3%
CCOC(=O)c1ccc(Cl)c(NC(=O)c2ccc(-c3ccccc3)cc2)c1 -7.72%
COc1ccccc1Nc1nc(-c2c(C)nc3ncccn23)cs1 11.3%
COc1ccc(C2C(C#N)=C(N)OC3=C2C(=O)CC(C)(C)C3)cc1 (stereo not drawn) 7%
CN=c1scc(C)n1/N=C/c1ccc(O)c(O)c1O 59%
CCN=c1scc(C)n1/N=C/c1ccsc1 12.2%
CCCCN(CC)CCCNC(=O)c1cc2c(=O)n(C)c3ccccc3c2n1C -2.09%
COc1ccc(/C=C2/SC(=S)N(CCC(=O)O)C2=O)cc1 38.8%
COc1ccc(C(=O)CCC(=O)O)cc1 2.45%
O=C(O)CCN1C(=O)/C(=C\c2ccncc2)SC1=S 12.4%
C/C(=C1/SC(=S)N(CCC(=O)O)C1=O)c1ccc(O)cc1 52.2%
